Rab9 promoter act = Rab9 promoter activation | Potency, µM (series often up to 9.22 µM), for the others: at the highest dose activation, negative = inhibition, usual class: activators | Huh7 Rab9 promoter-luciferase reporter, luminescence, 24 h | 2.8% of 320,000 active; note: % of control where 0% means no effect; nearly all actives have a fitted effect of over 60% in size
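Huh7 cells stably carrying a Rab9 promoter-luciferase reporter, 1500 cells per well in OP-MEM I with 10% FBS, treated with compound 24 hours at 37C. Luciferase activity read by luminescence after 10 minutes with Amplite reagent.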
ELG1 DNA repair = ELG1-dependent DNA repair inhibition; Potency, µM (top dose mostly 46.1 µM), for the others: top-dose activity change, negative = inhibition, usual class: inhibitors; AID 504467; HEK293T ELG1-luciferase reporter, luminescence, 16 h; DNA damage induced by 5-fluorouridine; 2.3% of 330,000 active; note: % is set by controls: 0 for no effect and ±100 for the full control effect; nearly all actives have a fitted effect of over 55% in size
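Cells (2,000 per well) received 5-fluorouridine plus test compound or DMSO and were incubated 16 hr at 37 °C, 5% CO2. Luciferase activity was read by luminescence 30 min after ONE-Glo addition; signal suppression marked inhibition of damage-induced ELG1 function.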
NPC1 promoter act = activates the NPC1 promoter; Huh7 NPC1 promoter luciferase reporter, 24 h; Potency, µM (highest dose often 9.22 µM), inactives show at the top dose activation, usual class: activators; 2.4% of 320,000 active; AID 485313; note: % of control where 0% means no effect; nearly all actives have a fitted effect of over 60% in size
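In 1536-well qHTS, Huh7 cells harboring an NPC1 promoter–luciferase construct received compound for 24 h; activation was quantified by luminescence following luciferase reagent addition.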
ELG1 genotoxic = inducers of genotoxicity in HEK293T ELG1-luciferase cells; Potency, µM (highest dose often 46 µM), for inactives: at the top dose activity change, positive = activation, actives largely listed as activators; 1.3% of 330,000 active; HEK293T ELG1-luciferase reporter, luminescence, 16 h; note: % of control where 0% means no effect; nearly all actives have a fitted effect of over 60% in size
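HEK293T cells expressing luciferase-tagged ELG1 were exposed to compound or DMSO vehicle for 16 hr at 37 °C and 5% CO2. Luciferase activity was then measured with ONE-Glo after 30 min at room temperature.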
FLuc modulator = firefly luciferase modulation, counter-screen for miR-21 project; P08659; purified FLuc, Km substrates, luminescence inhibition; Potency, µM (top dose mostly 57.5 µM), inactives show top-dose activity change, negative = inhibition, most hits filed as inhibitors; 6.9% of 360,000 active; AID 588342;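 note: plate controls were vehicle for no effect and reference inhibitor for full effect; nearly all actives have a fitted effect of over 55% in size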
Target sequence (P08659 whole entry, looked up): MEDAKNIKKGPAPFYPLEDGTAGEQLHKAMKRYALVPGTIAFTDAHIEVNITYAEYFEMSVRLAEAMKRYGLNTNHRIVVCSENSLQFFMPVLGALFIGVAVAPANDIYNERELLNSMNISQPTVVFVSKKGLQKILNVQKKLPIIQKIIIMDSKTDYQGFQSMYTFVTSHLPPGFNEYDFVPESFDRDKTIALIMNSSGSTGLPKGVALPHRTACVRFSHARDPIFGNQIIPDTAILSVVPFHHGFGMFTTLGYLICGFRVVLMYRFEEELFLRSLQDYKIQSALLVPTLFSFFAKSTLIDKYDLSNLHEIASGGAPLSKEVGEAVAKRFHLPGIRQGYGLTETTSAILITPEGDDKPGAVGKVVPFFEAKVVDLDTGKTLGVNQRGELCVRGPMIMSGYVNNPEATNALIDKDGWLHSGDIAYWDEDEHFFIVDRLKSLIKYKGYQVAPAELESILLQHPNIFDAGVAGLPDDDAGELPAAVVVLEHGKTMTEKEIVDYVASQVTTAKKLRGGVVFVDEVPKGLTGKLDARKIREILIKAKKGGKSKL
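Purified P. pyralis luciferase, 10 nM final, with Km-level 10 uM D-luciferin and 10 uM ATP in 50 mM Tris acetate pH 7.5, 10 mM Mg acetate, 0.01% Tween-20, 0.05% BSA; 6-point qHTS titration about 60 µM downward; luminescence read.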
SMN2 splice up = SMN2 splice variant enhancement. HEK293 SMN2-luciferase splicing reporter, luminescence, 30-36 h. Potency, µM (doses to about 46.1 µM), for inactives: top-dose activity change, positive = activation, usual class: activators. 2.8% of 210,000 active; note: % of control where 0% means no effect; nearly all actives have a fitted effect of over 55% in size
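HEK293 cells carry an SMN2 […]–luciferase reporter in which exon 7 inclusion puts luciferase in frame. Cells were plated 10-12 h before compound addition, then incubated 30-36 h at 37C. ONE-Glo luminescence was read; sodium butyrate at 4.5 mM final served as control.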
Starred values were filed as active, the others as inactive; ? = inconclusive; . = not tested or not shown; [ ] = dose if it differs, or a comment. Rows were chosen to be rich in hits. Some 9.2% of all compounds tested hit in one or more screens of this group. Calls come from the whole dose curve; as a rule, active = well fitted curve in the direction sought with a large enough effect; inconclusive = small, poorly fitted or top-dose-only effect, or another doubt; inactive = no such curve, though single readings can be large; an effect the other way counts as inactive or inconclusive. Potency is the fitted concentration of half-maximal effect.

SMILES	Rab9 promoter act	ELG1 DNA repair	NPC1 promoter act	ELG1 genotoxic	FLuc modulator	SMN2 splice up
CCOC(=O)c1c(NC2OC(=O)c3c2ccc(OC)c3OC)sc(C(=O)OC(C)(C)C)c1C (configuration not stated)	21.9%	?	25.6%	?	16.9µM*	.
COc1ccc(NC2CCCN(C(=O)CN3CCOC3=O)C2)cc1 (configuration not stated)	?	?	?	?	10.7µM*	.
COCCN(CCOC)c1nc(C)nc2c1nc(-c1ccccc1)n2CCN(C)C	.	.	.	.	.	-6.3%
Cc1nn(CC(=O)N(C)C)c(C)c1S(=O)(=O)N1CCOCC1	-6.4%	24.8%	-0.4%	4.6%	-1.7%	.
O=C(NCc1ccccn1)C12CC3CC(CC(C3)C1)C2	-1.3%	9.9%	-4.9%	3.0%	-0.9%	.
O=C(Nc1ccccc1Cl)N1CCN(c2ccc3nnc(-c4ccc(F)cc4)n3n2)CC1	3.0%	20.6µM*	-4.4%	-6.8%	2.5%	-12.3%
COc1ccc(N(Cc2ccccc2)C(=O)CSc2nnc(Cn3nnc4ccccc43)o2)cc1	-7.2%	18.4µM*	0.6%	-18.9%	5.8%	-23.0%
O=Cc1c[nH]c2ccc(OCc3ccccc3)cc12	-0.3%	?	-0.3%	6.5%	?	.
NC(=O)c1cc[n+](CC(=O)c2ccc(NC(=O)c3ccccc3)cc2)cc1	-0.9%	?	10.8%	4.6%	2.8%	7.1%
O=c1[nH][nH]cc1C=Nc1ccc(Cl)cc1Cl	-1.8%	1.4%	-4.5%	8.8%	7.57µM*	-3.9%
O=C(O)c1ccc2c3n(nc2c1)-c1ccc(Cl)cc1CO3	?	1.2%	?	0.7%	1.9µM*	.
CCCCOc1cccc(C(=O)N(Cc2cccs2)c2ccc(OC)cc2)c1	.	.	.	.	-13.2%	.
COc1ccc2sc(-c3ccc(S(C)(=O)=O)cc3)c(C(=O)NCCCN3CCCC3=O)c2c1	.	16.4µM*	.	-8.6%	.	.
Cc1ccc(OCC(=O)N2CCN(C(=O)c3cccs3)CC2)cc1	0.0%	-8.8%	-3.0%	-1.7%	2.5%[2.3 µM]	-3.7%
N#C/C(=C\c1ccc(F)cc1)c1nc(-c2ccco2)cs1	?	?	?	?	2.69µM*	17.3%
CCCOC(=O)Nc1nc2ccccc2o1	2.51µM*	?	2.24µM*	?	13.5µM*	?
CCOC(=O)C1=C(C)NC(C)=C(C(=O)OCC)C1C(=O)OCC(=O)NCc1ccco1	.	10.3µM*	.	-6.4%	.	.
O=C(CCc1nc(-c2ccccc2Cl)no1)NC1CCCCC1	-0.2%	-0.8%	0.0%	-0.8%	-2.3%	.
COC(=O)c1cccc(NC(=O)c2ccc3c(c2)C(=O)N(C(C)(C)C)C3=O)c1	?	0.2%	?	2.1%	2.69µM*	.
CC(=O)COC(=O)c1cc(-c2ccc(C)cc2)nc2ccccc12	24.0%	?	15.9%	6.2%	16.9µM*	.
O=C(CSc1nnc(C2CC2)n1C1CC1)c1ccc(Br)s1	.	28.2%	.	16.6%	.	.
CC(=O)Nc1ccc(CN2CCCCCCC2)cc1	0.9%	4.0%	1.3%	1.1%	-1.4%	11.9%
Cc1nnc(NC(=O)c2ccc3ccccc3n2)s1	3.55µM*	?	?	?	23.9µM*	.
CSc1nsc(N/N=C/c2ccc3c(c2)OCO3)c1C#N	0.794µM*	?	2.51µM*	?	1.69µM*	5.62µM*
OCCCNc1c2c(nc3cc(-c4ccc(Cl)cc4)nn13)CCC2	-0.4%	-13.0%	-0.2%	4.9%	12µM*	.
SMILES	Rab9 promoter act	ELG1 DNA repair	NPC1 promoter act	ELG1 genotoxic	FLuc modulator	SMN2 splice up
COc1ccc(-c2noc(CSc3nnc(C)n3-c3ccc(C)c(C)c3)n2)c(OC)c1	.	.	.	.	-13.4%	-3.2%
COc1ccc(-c2nc(SCC(=O)Nc3c(F)cccc3F)n[nH]2)cc1	-3.1%	13.3%	-0.7%	16.2%	12µM*	.
Cn1cccc1CC(=O)N/N=C/c1ccc(C(C)(C)C)cc1	?	?	27.5%	14.6%	16.9µM*	.
O=C(NCCCN1CCOCC1)c1cc(-c2ccc(F)cc2)nc2ccccc12	-0.9%	28.5%	-0.3%	3.5%	?	.
O=C(CN1C(=O)C2C3C=CC(C4CC34)C2C1=O)Nc1cnc2ccccc2c1 (configuration not stated)	-4.0%	-23.8%	-2.0%	-1.0%	?	9.1%
COc1cc(C(=O)Nc2ccc(C(C)=O)cc2)c(Br)c(OC)c1OC	?	?	24.5%	7.6%	16.9µM*	?
Cc1c(C(=O)Nc2ccc(F)cc2)nnn1-c1cccc(C(F)(F)F)c1	-1.8%	5.8µM*	-5.4%	4.5%	-9.1%	-66.0%
COCCNc1oc(/C=C/c2ccc(F)cc2)nc1C#N	.	.	.	.	?	19.8%
O=C(CC(c1ccco1)S(=O)(=O)c1ccccc1)c1ccccc1 (configuration not stated)	2.6%	27.6%	0.5%	3.5%	21.3µM*	.
Cc1cc(C)c(C(=O)COC(=O)CCn2c(C)csc2=O)cc1C	?	?	15.7%	9.9%	4.78µM*	.
Cc1ccc(/C=N/NC(=O)c2cc3c(ccc4ccccc43)o2)o1	2.8%	?	5.5%	-3.9%	?	.
CS(=O)(=O)Nc1cccc(C2=NN(S(C)(=O)=O)C(c3ccc4c(c3)OCO4)C2)c1 (configuration not stated)	?	?	16.5%	13.8%	16.9µM*	11.2µM*
CC1CCCCC12NC(=O)N(CC(=O)Nc1sccc1C(N)=O)C2=O (configuration not stated)	-1.3%	10.1%	-3.5%	5.3%	0.4%	.
O=C(N[C@@H](Cc1c[nH]c2ccccc12)C(=O)O)C1CCN(S(=O)(=O)c2ccc(Cl)cc2)CC1	1.3%	1.6%	-0.4%	-0.3%	4.2%	.
c1ccc2c(c1)oc1c(Nc3ccc4c(c3)OCCO4)ncnc12	1.58µM*	?	?	13.3%	2.39µM*	2.82µM*
c1ccc2c(c1)oc1c(N3CCN(Cc4ccc5c(c4)OCO5)CC3)ncnc12	-11.8%	?	0.3%	18.4µM*	16.9µM*	-67.2%
N#Cc1ccc(C(=O)Nc2ccn(-c3ccccc3)n2)cc1	-10.9%	23.1µM*	-0.7%	-7.5%	?	-52.7%
COC(=O)c1ccc(N2CC3CNC(=O)C2(C(=O)OC)N3C)cc1 (configuration not stated)	.	?	.	2.3%	.	.
COc1cccc(-c2cn3nc(C)c(C)nc3n2)c1	2.82µM*	?	2µM*	?	10.7µM*	12.6µM*
COc1ccc(N(C(=O)COc2ccc(Br)cc2)S(=O)(=O)c2ccc(C)cc2)cc1	.	.	.	.	-4.0%	1.4%
CN(C)CC(CCC(CN(C)C)C(O)(c1ccccc1)c1ccccc1)C(O)(c1ccccc1)c1ccccc1 (configuration not stated)	-9.0%	18.3µM*	-3.0%	-17.2%	1.5%	.
CC1=CC(=O)c2c(O)ccc(O)c2C1=O	-53.5%	-9.0%	-44.1%	-2.3%	?	.
CC(Oc1ccccc1)C(=O)N1CCC2(CC1)CC(=O)c1ccccc1O2 (configuration not stated)	-2.1%	?	1.0%	-5.5%	0.0%	.

Screening data (PubChem BioAssay)
